The record followed here is PubChem BioAssay (Tox21).

Results filed as inconclusive are left out. Unmarked numbers belong to inactive results. Calls of active or inactive are those of the source. Calls come from the whole dose curve.
% is set by controls: 0 for no effect and ±100 for the full control effect.

Chain of Vitamin D3 receptor (Homo sapiens) (P11473 whole entry, looked up): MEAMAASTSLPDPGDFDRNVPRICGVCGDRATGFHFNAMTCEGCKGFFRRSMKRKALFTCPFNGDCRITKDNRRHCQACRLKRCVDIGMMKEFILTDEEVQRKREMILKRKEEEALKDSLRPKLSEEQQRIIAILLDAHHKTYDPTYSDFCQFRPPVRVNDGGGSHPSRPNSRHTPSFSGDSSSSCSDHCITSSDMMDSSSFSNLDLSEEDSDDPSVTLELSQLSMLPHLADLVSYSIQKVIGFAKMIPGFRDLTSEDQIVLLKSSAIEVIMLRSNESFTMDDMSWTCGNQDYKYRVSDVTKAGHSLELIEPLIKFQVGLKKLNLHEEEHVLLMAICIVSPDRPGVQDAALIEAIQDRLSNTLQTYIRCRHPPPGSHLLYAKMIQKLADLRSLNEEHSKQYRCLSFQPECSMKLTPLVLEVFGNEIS

This test addresses Vitamin D3 receptor (Homo sapiens) (UniProt P11473). Nature of the test: qHTS assay to identify small molecule agonists of the vitamin D receptor (VDR) signaling pathway (AID 743222). The note with it: HEK293T VDR-UAS-bla, beta-lactamase FRET ratio, 16 h; series mostly up to 63.5 µM; activation: at the top concentration. The text has this:
National Center for Advancing Translational Sciences [NCATS]
NIH Chemical Genomics Center [NCGC]
U.S. Environmental Protection Agency [EPA]
National Institutes of Environmental Health Sciences [NIEHS]
National Toxicology Program [NTP]
U.S. Food and Drug Administration [FDA]
The vitamin D receptor (VDR), a member of nuclear hormone receptor superfamily, plays a critical role in calcium homeostasis and bone metabolism. It is also involved in cell differentiation and growth, and thrombogenicity.
Tox21 Assay Protocol Summary:
VDR-bla cells were dispensed at 2,000 cells/6 uL/well into black wall/clear-bottom 1536-well plates using a Multidrop Combi (Thermo Fisher Scientific, Waltham, MA) dispenser. After the assay plates were incubated at a 37C and 5% CO2 for 4 h, 23 nL of compounds dissolved in DMSO, positive controls or DMSO only was transferred to the assay plate by a Pintool station (Kalypsys, San Diego, CA). The plates were incubated at 37C and 5% CO2 for 16 h. After 1 uL of LiveBLAzerTM B/G FRET substrate was added using a Bioraptr Flying Reagent Dispenser (FRD) workstation (Beckman Coulter, Indianapolis, IN, USA), the plates were incubated at room temperature for 2 h, and fluorescence intensity was measured by an Envision plate reader (PerkinElmer, Shelton, CT).
Take `Cc1cc(=O)n(-c2ccccc2)n1C`: the result was inactive.
Take `O=C(O)CS`: the outcome was inactive.
`Cn1cc[nH]c1=S`: the “activation” value was 3.49%.
As to `CC(O)CO` (stereo not given), the outcome was inactive.
On to `O=C1CN(/N=C/c2ccc([N+](=O)[O-])o2)C(=O)N1`, for which the result was inactive.
For `CCC1(c2ccccc2)C(=O)NCNC1=O`, the result was inactive.
On the same count and under the same terms, the entry for `Nc1ccc(S(=O)(=O)Nc2nccs2)cc1` is “inactive”; for `O=C(O)C(=O)O` it is “inactive”; for `O=C(O)CCCCCCCC(=O)O` it is “inactive”.
Take `Oc1ccc(/C=C/c2cc(O)cc(O)c2)cc1`: the result was inactive.
On the same count and under the same terms, as for `O=C(O)c1[nH]n(-c2ccc(S(=O)(=O)O)cc2)c(=O)c1N=Nc1ccc(S(=O)(=O)O)cc1`, the entry is “inactive”; as for `CCCCC(CC)COC(=O)/C=C/c1ccc(OC)cc1` (stereo not given), “inactive”; as for `NC(N)=NC(=O)c1nc(Cl)c(N)nc1N`, “inactive”.
For `O=C(O)/C=C\C(=O)O`, the result was inactive.
As for `O=NO`, the outcome was inactive.
Turning to `O=S(=O)(O)c1ccc2cc(O)ccc2c1`, the result was inactive.
For the molecule `O=C(O)CCCCC(=O)O`, the result was inactive.
For the molecule `Cc1ccc(S(=O)(=O)NC(=O)NN2CCCCCC2)cc1`, the result was inactive.
For `O=C(O)c1cc(N=Nc2ccc(S(=O)(=O)Nc3ccccn3)cc2)ccc1O`, the result was inactive.
For the molecule `CCCCOC(=O)CC(CC(=O)OCCCC)(OC(C)=O)C(=O)OCCCC`, the result was inactive.
Regarding `O=C1NC(=O)c2ccccc21`, the outcome was inactive.
In the case of `O=C(C1CCCCC1)N1CC(=O)N2CCc3ccccc3C2C1` (stereo not given), the “activation” value was 2.27%.
Regarding `CC(=O)NS(=O)(=O)c1ccc(N)cc1`, the result was inactive.
`COc1c2occc2cc2ccc(=O)oc12`: the result was inactive.
With `OC(Cn1cncn1)(Cn1cncn1)c1ccc(F)cc1F`, the outcome was inactive.
Same read-out and setting: as for `CCCNC(=O)NS(=O)(=O)c1ccc(Cl)cc1`, the entry is “inactive”; as for `CC(O)C(=O)O` (stereo not given), “inactive”.
For `c1ccc2[nH]ccc2c1`, the result was inactive.
Regarding `CCCN(CCC)S(=O)(=O)c1ccc(C(=O)O)cc1`, the outcome was inactive.
Same read-out and setting: the entry for `CC1(C)[C@@H]2CC[C@@]1(C)C(=O)C2` is “inactive”; for `N=C(N)c1ccc(OCCCCCOc2ccc(C(=N)N)cc2)cc1` it is “inactive”; for `NC(=O)NC1NC(=O)NC1=O` (stereo not given) it is “inactive”.
Consider `CC(=O)OCC(COC(C)=O)OC(C)=O`, for which the result was inactive.
On to `Cc1cc(=O)[nH]c(=S)[nH]1`, for which the result was inactive.
As for `Cc1cn([C@H]2C[C@H](N=[N+]=[N-])[C@@H](CO)O2)c(=O)[nH]c1=O`, the outcome was inactive.
As to `C1N2CN3CN1CN(C2)C3`, the outcome was inactive.
For `CCCCC1C(=O)N(c2ccccc2)N(c2ccccc2)C1=O`, the result was inactive.
Turning to `NNC(=O)c1ccncc1`, the outcome was inactive.
Consider `NS(=O)(=O)c1cc(C(=O)O)c(NCc2ccco2)cc1Cl`, for which the result was inactive.
As to `CNC[C@H](O)c1cccc(O)c1`, the result was inactive.
